The target of assay [1] is Estrogen receptor (Homo sapiens) (UniProt P03372). The assay is described as follows: OT_ERa_GFPERaERE_0480: Odyssey Thera (OT) 8-hour HeLa Transcription Induction Assay for Estrogen Receptor (AID 2283381; active = hit-call score of the fitted dose curve at least 0.9, where 1 is the maximum; inactive = score below 0.9). An outline of the steps: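 HeLa cells expressing GFP reporter under estrogen response element, imaged 8 h after dosing. GFP induction quantified by high-content fluorescence microscopy image analysis; gain of signal fitted versus DMSO.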

Assay [2] has the same target. The assay is described as follows: OT_ERa_GFPERaERE_0120: Odyssey Thera (OT) 2-hour HeLa Transcription Induction Assay for Estrogen Receptor (AID 2283382). An outline of the steps:
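HeLa cells were dosed for 2 h, then GFP reporter induction was quantified by fluorescence microscopy with high-content image analysis. Gain of signal fitted against DMSO baseline.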

For assay [3], the target named is Peroxisome proliferator-activated receptor gamma (Homo sapiens) (UniProt P37231). The assay is described as follows: OT_PPARg_PPARgSRC1_0480: Odyssey Thera (OT) 8-hour Protein-Complementation Assay for Peroxisome Proliferator-activated Receptor Gamma / SRC-1 Co-activator (AID 2283387).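 Also: nuclear to cytoplasmic split Venus YFP fluorescence ratio reporting PPARg SRC-1 interaction.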 Put shortly:
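Split-YFP (IFP1/IFP2) PPARg/SRC-1 reporter, HEK293T, 37 °C, 5% CO2; 8 h compound; formaldehyde fix + Draq5; high-content imaging, N/C ratio, ≥350 cells/image, positive direction vs DMSO.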

Assay [4] shares this target. The assay is described as follows: OT_PPARg_PPARgSRC1_1440: Odyssey Thera (OT) 24-hour Protein-Complementation Assay for Peroxisome Proliferator-activated Receptor Gamma/ SRC-1 Co-activator (AID 2283388).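 Also: nuclear to cytoplasmic ratio of reconstituted Venus YFP fluorescence in fixed imaged cells.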 Put shortly:
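Transient HEK293T, YFP fragments 1-158/159-239 (mutant IFP1/IFP2) fused to PPARg/SRC-1; 24 h dosing; fix 4% formaldehyde, Draq5; Opera imaging 488/635 nm; N/C ratio, gain vs DMSO.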

The target of assay [5] is Retinoic acid receptor RXR-alpha (Homo sapiens) (UniProt P19793). The assay is described as follows: OT_NURR1_NURR1RXRa_0480: Odyssey Thera (OT) 8-hour HEK293T Protein Complementation Assay for Nurr1/retinoid X receptor (RXR) (AID 2283385). Put shortly:
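HEK293T cells expressing Nurr1 and RXRα fused to reporter fragments (protein-fragment complementation); fluorescence measured 8 h after dosing. Gain of signal fitted relative to DMSO.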

For assay [6] the target is unchanged. The assay is described as follows: OT_NURR1_NURR1RXRa_1440: Odyssey Thera (OT) 24-hour HEK293T Protein Complementation Assay for Nurr1/retinoid X receptor (RXR) (AID 2283386). An outline of the steps:
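HEK293T protein-fragment complementation of Nurr1 and RXRα fused to reporter fragments; compounds 24 h. Fluorescence gain from reconstituted reporter fitted versus DMSO.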

Results on 28 molecules are retold here after PubChem BioAssay (EPA / NIEHS).

Broadly, the AC50 is the concentration giving half of the maximal activity seen.

Molecules are shown by their SMILES. “And” between values parts separate entries of the source, which are not always exact repeats. Equal values may be shown once. Records with an inconclusive call do not appear. The source made the active and inactive calls. The calls were made as follows, unless noted: active = hit-call score of the fitted dose curve at least 0.9, where 1 is the maximum; inconclusive = response in the unintended direction; inactive = score below 0.9.

Retinoic acid receptor RXR-alpha (Homo sapiens), sequence (P19793 whole entry, looked up, the tested form may be a part): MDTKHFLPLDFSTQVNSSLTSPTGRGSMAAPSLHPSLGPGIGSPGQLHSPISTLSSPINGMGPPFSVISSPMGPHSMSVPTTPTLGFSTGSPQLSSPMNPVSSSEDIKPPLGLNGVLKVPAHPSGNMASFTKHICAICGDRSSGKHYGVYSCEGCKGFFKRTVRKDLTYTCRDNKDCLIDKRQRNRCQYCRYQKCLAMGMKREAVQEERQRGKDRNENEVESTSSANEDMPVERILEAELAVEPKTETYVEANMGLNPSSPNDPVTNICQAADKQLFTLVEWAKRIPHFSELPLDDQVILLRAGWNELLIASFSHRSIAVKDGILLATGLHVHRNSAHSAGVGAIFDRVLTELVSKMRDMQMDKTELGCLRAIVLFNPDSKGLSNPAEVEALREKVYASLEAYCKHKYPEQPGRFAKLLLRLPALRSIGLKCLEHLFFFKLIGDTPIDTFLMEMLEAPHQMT
Estrogen receptor (Homo sapiens), sequence (P03372 whole entry, looked up): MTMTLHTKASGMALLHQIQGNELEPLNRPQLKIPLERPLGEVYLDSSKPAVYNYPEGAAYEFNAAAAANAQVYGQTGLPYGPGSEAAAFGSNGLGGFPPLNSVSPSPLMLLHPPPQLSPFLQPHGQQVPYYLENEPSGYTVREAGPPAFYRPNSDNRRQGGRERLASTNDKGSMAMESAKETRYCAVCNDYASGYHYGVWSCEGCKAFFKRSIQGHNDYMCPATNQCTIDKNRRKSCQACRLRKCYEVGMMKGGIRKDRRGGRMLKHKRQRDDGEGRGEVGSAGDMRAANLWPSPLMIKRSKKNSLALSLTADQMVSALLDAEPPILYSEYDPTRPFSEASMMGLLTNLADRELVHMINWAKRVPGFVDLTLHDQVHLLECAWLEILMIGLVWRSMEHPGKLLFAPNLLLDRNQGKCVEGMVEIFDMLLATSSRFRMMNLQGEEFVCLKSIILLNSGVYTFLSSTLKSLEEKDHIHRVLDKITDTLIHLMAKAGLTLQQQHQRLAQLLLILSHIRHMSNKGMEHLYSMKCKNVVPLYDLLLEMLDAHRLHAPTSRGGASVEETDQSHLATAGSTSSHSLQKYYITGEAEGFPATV
Peroxisome proliferator-activated receptor gamma (Homo sapiens), sequence (P37231 whole entry, looked up): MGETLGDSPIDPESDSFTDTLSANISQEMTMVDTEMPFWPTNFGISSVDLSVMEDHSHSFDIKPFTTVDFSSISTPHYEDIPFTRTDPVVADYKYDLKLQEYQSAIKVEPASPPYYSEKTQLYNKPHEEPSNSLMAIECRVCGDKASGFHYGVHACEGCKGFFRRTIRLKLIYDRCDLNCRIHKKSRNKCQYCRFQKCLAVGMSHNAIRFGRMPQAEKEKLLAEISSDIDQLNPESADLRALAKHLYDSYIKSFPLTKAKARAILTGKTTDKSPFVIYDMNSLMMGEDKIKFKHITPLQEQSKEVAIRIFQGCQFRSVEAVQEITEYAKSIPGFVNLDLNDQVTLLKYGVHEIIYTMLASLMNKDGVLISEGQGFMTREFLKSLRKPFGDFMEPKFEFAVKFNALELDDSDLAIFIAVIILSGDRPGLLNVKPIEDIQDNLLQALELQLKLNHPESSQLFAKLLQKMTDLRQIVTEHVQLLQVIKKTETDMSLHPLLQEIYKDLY

Consider `Nc1ccc2c(c1)C(=O)c1ccccc1C2=O`, for which the call in assay [1], in assay [2], in assay [3] and in assay [4] was inactive.

In the case of `CCCCCCC(=O)OCC`, the molecule was classed as inactive in assay [1], in assay [2], in assay [5], in assay [3] and in assay [4].

Regarding `Cc1ccc(C(C)C)c(O)c1`, the molecule was classed as inactive in assay [1], in assay [2], in assay [5], in assay [3] and in assay [4].

Turning to `CC(C)(C)c1cc(O)c(C(C)(C)C)cc1O`, the outcome in assay [1], in assay [2], in assay [5], in assay [3] and in assay [4] was inactive.

In the case of `CC(=O)C(C)=CC1C(C)=CCCC1(C)C` (centres undefined), the molecule was classed as inactive in assay [1], in assay [5], in assay [3] and in assay [4]. The AC50 in assay [2] is 12.3 µM (active).

Consider `COCCOC[C@H](CC1(C(=O)NC2CCC(C(=O)O)CC2)CCCC1)C(=O)Oc1ccc2c(c1)CCC2` (some centres undefined), for which the outcome in assay [1], in assay [2], in assay [5], in assay [3] and in assay [4] was inactive.

For the molecule `CC(C)c1ccc(C(=O)N=C(N)N)cc1S(C)(=O)=O`, the outcome in assay [1], in assay [2], in assay [5], in assay [3] and in assay [4] was inactive.

With `CN1CCN(Cc2cc(-c3ccc4[nH]c(=O)oc4c3)co2)[C@@H](c2ccc(F)cc2)C1`, the AC50 in assay [5] is 10.1 µM (active). Further, the result in assay [3] and in assay [4] was inactive.

Consider `Cc1nc(C)nc(N2C[C@@H](C)N(c3ccnc([C@@H](C)O)n3)[C@@H](C)C2)n1`, for which the outcome in assay [1], in assay [2], in assay [5], in assay [3] and in assay [4] was inactive.

In the case of `Cc1ccc2ncccc2c1`, the outcome in assay [1], in assay [2], in assay [3] and in assay [4] was inactive.

With `C=CCc1ccc(O)c(OC)c1`, the result in assay [1], in assay [2], in assay [5], in assay [3] and in assay [4] was inactive.

With `CCCCCCCCCCCCCCCC`, the molecule was classed as inactive in assay [1], in assay [2], in assay [6], in assay [3] and in assay [4].

For the molecule `O=C(N[C@@H](Cc1ccccc1)[C@@H](O)C(=O)N1C[C@@H](O)[C@@H](O)C1)c1cc2cc(Cl)ccc2[nH]1`, the outcome in assay [1], in assay [2], in assay [5], in assay [6], in assay [3] and in assay [4] was inactive.

Turning to `OC[C@@H](O)[C@@H](O)[C@H](O)[C@H](O)CO`, the call in assay [1], in assay [2], in assay [5], in assay [3] and in assay [4] was inactive.

Turning to `Nc1ccccc1N`, the outcome in assay [1], in assay [2], in assay [5], in assay [3] and in assay [4] was inactive.

Turning to `O=[N+]([O-])C(CO)(CO)CO`, the molecule was called inactive in assay [1], in assay [2], in assay [5], in assay [3] and in assay [4].

Regarding `Oc1ccc2c(c1)OC[C@@H](N1CCC(O)(c3ccc(F)cc3)CC1)[C@H]2O`, the result in assay [1], in assay [2], in assay [5], in assay [3] and in assay [4] was inactive.

Take `c1cc(-c2ccncc2)ccn1`: the result in assay [1], in assay [2], in assay [6], in assay [3] and in assay [4] was inactive.

As to `CNCc1cc(F)ccc1Oc1ccc(Cl)c(Cl)c1`, the AC50 is 75.6 µM (active) in assay [1] and 70.5 µM (active) in assay [2]. For the same molecule, the molecule was called inactive in assay [3] and in assay [4].

Turning to `Cc1oc(-c2ccccc2)nc1CCOc1cccc2c1ccn2CCC(=O)O`, the result in assay [1], in assay [2] and in assay [5] was inactive. The AC50 in assay [3] is 2.57 µM (active) and 4.49 µM (active); in assay [4], 3.58 µM (active) and 2.88 µM (active).

On to `CC1(C)NC(=O)NC1=O`, for which the call in assay [1], in assay [2], in assay [5], in assay [3] and in assay [4] was inactive.

As for `CCCCCCCCCCC`, the molecule was called inactive in assay [1], in assay [2], in assay [5], in assay [3] and in assay [4].

For the molecule `CCCCC(CC)COC(=O)CC(C(=O)OCC(CC)CCCC)S(=O)(=O)O` (centres undefined), the values for the AC50 in assay [1] and in assay [2] were 22.8 µM (active) and 21.3 µM (active), respectively. Moreover, the outcome in assay [5], in assay [3] and in assay [4] was inactive.

`CCCCOC(=O)CCCCCCCCC(=O)OCCCC`: the result in assay [1], in assay [2], in assay [5], in assay [3] and in assay [4] was inactive.

Regarding `COC(=O)c1ccc(O)cc1`, the outcome in assay [1], in assay [2], in assay [3] and in assay [4] was inactive.

On to `CC=Cc1ccc(O)c(OC)c1`, for which the AC50 in assay [1] was 76.2 µM (active). Also, the call in assay [2], in assay [5], in assay [3] and in assay [4] was inactive.

In the case of `CCOC(=O)CCC(=O)OCC`, the result in assay [1], in assay [2], in assay [5], in assay [3] and in assay [4] was inactive.

As for `C[C@]12C=CC(=O)C=C1CC[C@@H]1[C@@H]2C(=O)C[C@@]2(C)[C@H]1CC[C@]2(O)C(=O)CO`, the result in assay [1], in assay [2], in assay [3] and in assay [4] was inactive.
